The values below come from the supplement of paper PMC10849652.

The full data set covers some 7,900 targets. This sample favours those with a hit. About 0.6% of all pairs of compound and target were hits. Values without a mark were called inactive.

Test in all cases: log2 fold change, soluble protein after heating vs DMSO (PISA); higher = thermal stabilisation; K562 cells, 10 uM, 30 min; active = over 0.2 and 3.5 SD of the protein, either way, in both replicates (recomputed)
Compound in one test: CN1CC[C@H](c2c(O)cc(O)c3c(=O)cc(-c4ccccc4Cl)oc23)[C@H](O)C1 [alvocidib]
In a few lines: (§1)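 For each measurement, 10 μM compound was applied for 30 min to K562 cells at 2×10^6 cells/mL. Aliquots were heated for 3 min across 48°C-58°C, pooled, and extracted in PBS with 0.5% NP-40 at 4°C; the supernatant after 21,000xg for 90 min was soluble protein. This was quantified by TMTpro 16plex LC-MS/MS with channel sums equalised, and thermal stability was reported relative to control samples from duplicates, on a log2 fold-change scale.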

Compound in the next test: CN1CCc2c(c3ccccc3n2Cc2ccc(C(=O)NO)cc2)C1 [Tubastatin A]
In a few lines:
as §1

Compound in test [1]: CNC(=O)C1=CC=CC=C1NC2=NC(=NC=C2Cl)NC3=C(C=C(C=C3)N4CCOCC4)OC
In a few lines:
as §1

Compound in a further test: CNC(=O)c1ccc(Nc2ncc(C(F)(F)F)c(NCc3nccnc3N(C)S(C)(=O)=O)n2)cc1 [defactinib]
An outline of the steps:
as §1

Compound in another test: CNCc1ccc(-c2[nH]c3cc(F)cc4c3c2CCNC4=O)cc1 [rucaparib]
An outline of the steps: as §1

Compound in a further test: COC(=O)N[C@@H](C)CNc1nccc(-c2cn(C(C)C)nc2-c2cc(Cl)cc(NS(C)(=O)=O)c2F)n1 [encorafenib]
An outline of the steps:
as §1

Compound in test [2]: COC(=O)[C@H](CCSC)NC(=O)C1=C(C=C(C=C1)NC[C@H](CS)N)C2=CC=CC=C2
An outline of the steps: as §1

Compound in the next test: CN1CCN(CCOc2cc(OC3CCOCC3)c3c(Nc4c(Cl)ccc5c4OCO5)ncnc3c2)CC1 [saracatinib]
An outline of the steps:
as §1

Compound in another test: CN1CCN(c2nc(C3=C(c4c[nH]c5ccccc45)C(=O)NC3=O)c3ccccc3n2)CC1 [sotrastaurin]
An outline of the steps:
as §1

Compound in test [3]: CNc1nc(-c2ccc3c(N)n[nH]c3c2)cc(N2C[C@@H](C(=O)NC3CCCCC3)CC[C@H]2C)n1
An outline of the steps: as §1

Chain of UniProt Q9NRX5 (Q9NRX5 whole entry, looked up): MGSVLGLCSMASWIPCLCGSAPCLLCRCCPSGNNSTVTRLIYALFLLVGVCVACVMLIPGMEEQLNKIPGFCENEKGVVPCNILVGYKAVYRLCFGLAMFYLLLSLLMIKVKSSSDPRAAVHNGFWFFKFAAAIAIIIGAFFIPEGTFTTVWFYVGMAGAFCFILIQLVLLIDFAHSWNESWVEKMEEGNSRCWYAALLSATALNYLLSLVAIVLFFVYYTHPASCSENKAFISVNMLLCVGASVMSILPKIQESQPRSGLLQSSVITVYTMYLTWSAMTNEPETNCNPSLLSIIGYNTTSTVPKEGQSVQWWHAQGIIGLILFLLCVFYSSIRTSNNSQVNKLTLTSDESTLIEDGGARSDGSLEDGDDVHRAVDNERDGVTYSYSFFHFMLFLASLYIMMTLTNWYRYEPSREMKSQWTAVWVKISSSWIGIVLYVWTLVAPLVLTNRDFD
Chain of UniProt Q96GF1 (Q96GF1 whole entry, looked up): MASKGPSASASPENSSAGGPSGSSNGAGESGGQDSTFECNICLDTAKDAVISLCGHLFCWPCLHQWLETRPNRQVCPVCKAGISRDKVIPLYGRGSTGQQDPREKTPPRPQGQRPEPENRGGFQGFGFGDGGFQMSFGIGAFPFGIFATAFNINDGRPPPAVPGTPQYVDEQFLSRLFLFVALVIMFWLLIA
Chain of UniProt O75056 (O75056 whole entry, looked up): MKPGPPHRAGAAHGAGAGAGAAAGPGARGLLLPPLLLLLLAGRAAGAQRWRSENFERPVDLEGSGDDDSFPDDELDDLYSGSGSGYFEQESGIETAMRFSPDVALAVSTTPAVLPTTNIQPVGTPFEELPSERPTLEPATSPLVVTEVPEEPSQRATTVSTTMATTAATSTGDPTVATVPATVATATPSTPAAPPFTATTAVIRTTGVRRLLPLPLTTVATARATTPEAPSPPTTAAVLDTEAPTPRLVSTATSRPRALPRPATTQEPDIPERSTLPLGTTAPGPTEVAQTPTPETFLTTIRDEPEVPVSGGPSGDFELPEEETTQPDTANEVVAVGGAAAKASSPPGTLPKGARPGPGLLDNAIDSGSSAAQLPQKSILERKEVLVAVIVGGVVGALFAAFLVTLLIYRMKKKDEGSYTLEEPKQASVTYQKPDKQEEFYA
Chain of UniProt Q01196 (Q01196 whole entry, looked up): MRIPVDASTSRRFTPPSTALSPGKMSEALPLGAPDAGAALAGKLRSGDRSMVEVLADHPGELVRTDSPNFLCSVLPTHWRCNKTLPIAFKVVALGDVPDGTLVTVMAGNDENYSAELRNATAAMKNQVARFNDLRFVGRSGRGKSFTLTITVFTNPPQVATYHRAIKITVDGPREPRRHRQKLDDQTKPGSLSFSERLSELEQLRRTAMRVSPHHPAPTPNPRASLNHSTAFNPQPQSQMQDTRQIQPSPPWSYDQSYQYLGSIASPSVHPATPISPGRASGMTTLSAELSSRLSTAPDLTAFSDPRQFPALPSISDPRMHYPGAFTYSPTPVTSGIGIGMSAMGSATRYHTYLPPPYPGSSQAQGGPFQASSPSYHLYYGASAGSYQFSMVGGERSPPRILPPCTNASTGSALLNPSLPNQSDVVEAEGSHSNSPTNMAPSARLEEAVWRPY
Chain of UniProt P43003 (P43003 whole entry, looked up): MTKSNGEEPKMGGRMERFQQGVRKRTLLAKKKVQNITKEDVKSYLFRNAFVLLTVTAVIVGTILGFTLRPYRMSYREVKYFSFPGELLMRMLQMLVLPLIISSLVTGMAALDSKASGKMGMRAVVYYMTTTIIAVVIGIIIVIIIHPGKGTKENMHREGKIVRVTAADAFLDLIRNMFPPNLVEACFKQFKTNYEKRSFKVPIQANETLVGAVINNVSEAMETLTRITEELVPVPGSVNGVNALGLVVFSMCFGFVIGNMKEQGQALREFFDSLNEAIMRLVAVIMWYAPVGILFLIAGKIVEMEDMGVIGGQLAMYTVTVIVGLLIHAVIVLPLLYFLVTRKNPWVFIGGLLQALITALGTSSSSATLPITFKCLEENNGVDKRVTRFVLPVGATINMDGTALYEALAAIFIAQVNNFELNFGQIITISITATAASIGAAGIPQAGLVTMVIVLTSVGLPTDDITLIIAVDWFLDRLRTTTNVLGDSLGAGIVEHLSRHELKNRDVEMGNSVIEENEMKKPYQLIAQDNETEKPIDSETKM
Chain of UniProt P51812 (P51812 whole entry, looked up): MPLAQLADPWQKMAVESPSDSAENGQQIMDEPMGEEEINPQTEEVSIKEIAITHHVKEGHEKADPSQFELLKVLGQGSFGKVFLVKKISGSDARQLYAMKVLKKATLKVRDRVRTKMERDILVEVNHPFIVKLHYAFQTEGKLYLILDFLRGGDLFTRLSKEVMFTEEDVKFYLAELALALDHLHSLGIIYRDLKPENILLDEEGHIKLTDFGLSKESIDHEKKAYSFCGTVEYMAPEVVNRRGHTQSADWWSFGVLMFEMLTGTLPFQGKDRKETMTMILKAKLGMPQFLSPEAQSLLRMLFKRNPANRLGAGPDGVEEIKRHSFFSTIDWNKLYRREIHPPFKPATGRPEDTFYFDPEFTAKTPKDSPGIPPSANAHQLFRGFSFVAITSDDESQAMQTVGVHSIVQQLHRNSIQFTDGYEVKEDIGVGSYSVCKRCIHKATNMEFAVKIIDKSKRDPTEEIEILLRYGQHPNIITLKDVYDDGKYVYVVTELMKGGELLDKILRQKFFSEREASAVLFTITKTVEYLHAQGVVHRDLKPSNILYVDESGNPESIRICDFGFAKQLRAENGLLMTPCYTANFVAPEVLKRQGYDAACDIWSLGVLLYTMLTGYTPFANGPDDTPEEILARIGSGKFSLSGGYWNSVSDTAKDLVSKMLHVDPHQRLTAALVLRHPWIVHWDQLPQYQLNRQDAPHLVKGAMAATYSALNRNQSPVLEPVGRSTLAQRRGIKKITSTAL
Chain of UniProt Q7Z6E9 (Q7Z6E9 whole entry, looked up): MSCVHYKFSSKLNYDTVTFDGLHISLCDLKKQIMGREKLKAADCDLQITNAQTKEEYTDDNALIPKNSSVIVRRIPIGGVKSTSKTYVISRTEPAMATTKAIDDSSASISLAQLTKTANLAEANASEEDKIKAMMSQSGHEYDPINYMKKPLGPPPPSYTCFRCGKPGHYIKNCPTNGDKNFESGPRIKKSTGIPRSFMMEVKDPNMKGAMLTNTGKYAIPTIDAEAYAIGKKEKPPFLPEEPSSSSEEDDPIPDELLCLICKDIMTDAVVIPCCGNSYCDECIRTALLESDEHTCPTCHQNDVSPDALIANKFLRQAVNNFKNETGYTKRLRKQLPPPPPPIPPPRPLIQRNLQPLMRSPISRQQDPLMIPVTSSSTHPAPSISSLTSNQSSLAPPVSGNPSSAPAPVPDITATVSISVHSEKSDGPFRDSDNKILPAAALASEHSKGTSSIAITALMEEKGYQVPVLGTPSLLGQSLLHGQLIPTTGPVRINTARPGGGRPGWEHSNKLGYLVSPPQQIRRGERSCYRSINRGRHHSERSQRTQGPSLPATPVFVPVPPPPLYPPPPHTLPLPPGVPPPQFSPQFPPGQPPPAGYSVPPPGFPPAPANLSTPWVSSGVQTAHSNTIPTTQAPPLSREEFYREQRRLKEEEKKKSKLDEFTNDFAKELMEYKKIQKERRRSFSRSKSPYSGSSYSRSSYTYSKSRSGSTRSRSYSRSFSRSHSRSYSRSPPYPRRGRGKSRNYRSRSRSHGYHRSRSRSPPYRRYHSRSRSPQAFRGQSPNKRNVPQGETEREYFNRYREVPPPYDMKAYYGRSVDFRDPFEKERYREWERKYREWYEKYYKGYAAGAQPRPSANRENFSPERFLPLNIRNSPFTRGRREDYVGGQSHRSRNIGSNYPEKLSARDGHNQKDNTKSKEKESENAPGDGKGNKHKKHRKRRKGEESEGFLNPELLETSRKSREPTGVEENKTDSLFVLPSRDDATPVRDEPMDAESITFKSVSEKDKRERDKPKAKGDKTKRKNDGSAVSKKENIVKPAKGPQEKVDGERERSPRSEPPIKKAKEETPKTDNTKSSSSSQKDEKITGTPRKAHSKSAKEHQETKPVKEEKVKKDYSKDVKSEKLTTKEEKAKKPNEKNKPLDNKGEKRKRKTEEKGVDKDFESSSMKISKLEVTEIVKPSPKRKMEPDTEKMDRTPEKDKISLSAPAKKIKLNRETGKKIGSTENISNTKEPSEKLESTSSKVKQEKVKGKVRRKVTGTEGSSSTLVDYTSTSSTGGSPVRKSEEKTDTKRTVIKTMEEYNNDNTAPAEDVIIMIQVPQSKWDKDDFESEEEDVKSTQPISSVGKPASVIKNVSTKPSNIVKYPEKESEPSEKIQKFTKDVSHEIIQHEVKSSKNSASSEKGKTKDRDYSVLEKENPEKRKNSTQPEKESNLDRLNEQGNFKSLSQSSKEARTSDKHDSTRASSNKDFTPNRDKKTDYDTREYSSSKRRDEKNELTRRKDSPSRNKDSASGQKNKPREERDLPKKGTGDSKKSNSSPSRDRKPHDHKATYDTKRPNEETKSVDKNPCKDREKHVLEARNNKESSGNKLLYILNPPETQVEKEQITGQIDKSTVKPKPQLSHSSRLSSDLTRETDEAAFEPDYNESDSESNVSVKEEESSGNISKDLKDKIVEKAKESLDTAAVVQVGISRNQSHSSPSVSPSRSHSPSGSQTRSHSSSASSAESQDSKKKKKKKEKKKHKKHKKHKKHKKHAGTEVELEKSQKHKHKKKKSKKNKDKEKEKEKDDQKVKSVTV
Chain of UniProt Q9H4P4 (Q9H4P4 whole entry, looked up): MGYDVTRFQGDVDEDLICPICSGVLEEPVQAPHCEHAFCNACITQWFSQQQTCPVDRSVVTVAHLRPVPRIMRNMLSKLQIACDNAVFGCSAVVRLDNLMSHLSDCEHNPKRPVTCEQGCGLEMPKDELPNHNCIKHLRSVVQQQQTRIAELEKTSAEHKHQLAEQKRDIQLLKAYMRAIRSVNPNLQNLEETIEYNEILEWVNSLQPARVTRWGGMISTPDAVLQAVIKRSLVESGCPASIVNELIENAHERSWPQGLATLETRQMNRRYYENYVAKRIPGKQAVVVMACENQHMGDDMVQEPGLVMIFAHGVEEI

Take RNF185 (UniProt Q96GF1): the log2 fold change is -0.003 in the test with alvocidib; 0.011 in the test with Tubastatin A; 0.001 in test [1]; -0.023 in the test with defactinib; 0.006 in the test with rucaparib; -0.094 in the test with encorafenib. The log2 fold change in test [2] was 0.125.

Regarding SDC3 (UniProt O75056), the log2 fold change is -0.251 in the test with saracatinib; -0.074 in the test with sotrastaurin; 0.051 with alvocidib; 0.163 with Tubastatin A; -0.004 with defactinib; -0.513 in the test with rucaparib. Also, the log2 fold change in test [3] was 0.036; with encorafenib, 0.125; in test [2] it was 0.034.

For the target RPS3 (UniProt E9PJN9), the log2 fold change in the test with saracatinib is -0.069; with Tubastatin A, 0.105; in the test with rucaparib, 0.064; in [3] it was -0.028; in the test with encorafenib, 0.052.

As to RNF41 (UniProt Q9H4P4), the log2 fold change with rucaparib was -0.087; with encorafenib it was -0.016.

As for RPS3A (UniProt D6R9B6), the log2 fold change with saracatinib is -0.125; with sotrastaurin it was 0.202; in the test with Tubastatin A it was 0.051; in test [3], -0.086.

As to RUNX1 isoform 8 (UniProt Q01196), the log2 fold change with saracatinib was -0.025; in the test with sotrastaurin, -0.132; in [1], -0.046; with defactinib it was 0.01; in the test with rucaparib it was 0.024; in test [3], 0.014. Besides, the figures for the log2 fold change (with encorafenib; in test [2]) were 0.183 and 0.047, respectively.

Take SEMG2 (UniProt Q02383): the log2 fold change with sotrastaurin is -0.016; with alvocidib it was 0.206; with Tubastatin A it was 0.025; with rucaparib, -0.033; with encorafenib, -0.011.

For the target SLC1A3 (UniProt P43003), the log2 fold change with saracatinib was 0.277; with alvocidib it was 0.056; with Tubastatin A, -0.157; in [1], -0.034; with defactinib, -0.013; with rucaparib it was 0.027. Further, the results for the log2 fold change (in [3]; in the test with encorafenib; in test [2]) were 0.481 (active), 0.072 and 0.106, respectively.

As to SERINC1 (UniProt Q9NRX5), the log2 fold change was 0.093 with saracatinib; -0.053 with sotrastaurin; -0.128 in the test with Tubastatin A; -0.008 in [1]; 0.031 in the test with defactinib; -0.095 in the test with rucaparib. For the same target, the values for the log2 fold change (in test [3]; with encorafenib; in test [2]) were -0.088, -0.062 and 0.055, respectively.

Take SH3PXD2B (UniProt A1X283): the log2 fold change in the test with sotrastaurin is -0.017; with alvocidib, -0.047; with Tubastatin A, -0.013; in [1], 0.061; with defactinib, 0.013; with rucaparib it was 0.238. The log2 fold change was 0.011 with encorafenib and 0.359 in [2].

Take RBM26 isoform 3 (UniProt Q5T8P6): in the test with sotrastaurin, the log2 fold change was -0.052.

Take RBBP6 (UniProt Q7Z6E9): the log2 fold change was 0.11 with sotrastaurin; -0.17 with alvocidib; 0.074 in the test with Tubastatin A; -0.006 in [1]; -0.056 in the test with defactinib; 0.067 with rucaparib. In addition, the log2 fold change with encorafenib is 0.055; in [2], 0.04.

Turning to RNF220 isoform 3 (UniProt Q5VTB9), the log2 fold change in [1] was -0.067.

As for RPS6KA3 (UniProt P51812), the log2 fold change in the test with saracatinib is 0.021; with sotrastaurin, -0.049; with alvocidib, -0.046; in the test with Tubastatin A, 0.019; in the test with defactinib it was -0.148; with rucaparib, 0.006. Further, the log2 fold change was -0.049 in test [3], -0.01 with encorafenib and -0.027 in test [2].
